HT1080 IDH1KD tx: toxicity to HT-1080 IDH1 knockdown cells (counter line); 360,000 tested, 2% active; Potency, µM (highest dose often 46.1 µM), for the others: at the top dose activity, negative = toxicity, usual class: cytotoxic; AID 686971; HT-1080 IDH1 knockdown viability, ATP luminescence, 48 h;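 also: potency is read from the fitted curve at half-maximal effect; 0% = DMSO wells and -100% = cell-free medium wells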
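Assay cells: HT-1080 with IDH1 knockdown, 750 per well, RPMI/5% FBS. Exposure: 48 h at 37 °C following 2 h pre-incubation. Read: CellTiter-Glo luminescence; fitted concentration-response, curve class assigned.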
DT40 TDP1 no CPT: qHTS for Inhibitors of human tyrosyl-DNA phosphodiesterase 1 (TDP1): qHTS in cells in absence of CPT | 420,000 tested, 15% active | Potency, µM (top dose mostly 46.2 µM), without a hit: at the top dose activity change, negative = growth inhibition, actives largely listed as inhibitors | AID 686978, 2013 | DT40 Tdp1-/- hTDP1 cells, no CPT, ATP luminescence, 48 h; also: potency is read from the fitted curve at half-maximal effect; nearly all actives have a fitted effect of over 55% in size
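Seeded 400 DT40-hTDP1 cells/well (vehicle DMSO, no 20 nM CPT); pinned compounds; ≥48 hr at 37 °C; CellTiter-Glo luminescence as viability measure.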
HT1080NT lethal: kills 2HG-producing HT-1080-NT fibrosarcoma cells. HT-1080-NT fibrosarcoma viability, CellTiter-Glo ATP luminescence, 48 h. Potency, µM (series often up to 46.1 µM), inactives show top-dose activity, negative = less viability, most hits filed as cytotoxic. 360,000 tested, 1.6% active. AID 686970;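 also: NT is the 2HG producing partner of a matched IDH1 knockdown line; potency is read from the fitted curve at half-maximal effect; 0% = DMSO-treated cells and -100% = media-only wells without cells; nearly all actives have a fitted effect of over 55% in size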
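HT-1080-NT; 750 cells/well; 5% FBS RPMI; 48 h compound, 37 degrees C; CellTiter-Glo luminescence; curve fitting and curve-class assignment.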
DT40 TDP1 CPT: growth inhibition of DT40 Tdp1-/-;hTDP1 cells with camptothecin (screen for TDP1 inhibitors); chicken DT40 Tdp1-/-;hTDP1 cells + 20 nM CPT, ATP luminescence, 48 h; Potency, µM (titrated, usually from 46.2 µM), for inactives: top-dose activity change, negative = growth inhibition, most hits filed as inhibitors; 420,000 tested, 12% active; AID 686979; also: potency is read from the fitted curve at half-maximal effect; nearly all actives have a fitted effect of over 55% in size
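Chicken DT40 Tdp1-/- cells stably complemented with human TDP1 were seeded at 400 cells/well in medium containing 20 nM camptothecin, exposed to pin-transferred compounds, and grown at 37 °C for at least 48 hr. Viability was read as ATP luminescence.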
IL1B secr inh: inflammasome signaling inhibition, IL-1 beta readout | THP-1 LPS/ATP IL-1B secretion, AlphaLISA, 16 h; stronger effect = lower value | activity change, % at 57.5 µM | 360,000 tested, 4.7% active; in the data active = activity change below about -50%; inconclusive = mostly about -30% to -49%
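Secreted IL-1B measured by AlphaLISA bead assay after 16 h compound exposure of THP-1 cells; compounds (final up to 57.5 uM) added 1 h before LPS (250 ng/mL) and ATP (1.25 mM) stimulation; lower signal means less secretion.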
Numbers without * were called inactive; ? = inconclusive; nt = no result given; ! = a repeat was not active; [ ] = another dose, or the depositor's remark. A selection: hits, their analogues and other compounds. The true share with any hit is near 19%. Unless noted, calls follow the shape of the dose curve; as a rule, active = well fitted curve in the direction sought with a large enough effect; inconclusive = small, poorly fitted or top-dose-only effect, or another doubt; inactive = no such curve, though single readings can be large; an effect the other way counts as inactive or inconclusive. Unless noted, % is scaled to controls: 0 for no effect and ±100 for the full control effect.

SMILES	HT1080 IDH1KD tx	DT40 TDP1 no CPT	HT1080NT lethal	DT40 TDP1 CPT	IL1B secr inh
COc1ccccc1NC(=O)c1oc2ccccc2c1NC(=O)C1CCCCC1	nt	?	nt	-23%	nt
c1ccc(CCCN2CCN(c3ccccc3)CC2)cc1	4%	-7%	-1%	13%	8
COCCNC(=O)c1ccc2c(c1)NC(=O)C(CS(=O)(=O)Cc1ccc(F)cc1Cl)N2 (stereo not drawn)	nt	-12%	nt	-12%	nt
CCOC(=O)N1CCN(Cc2nc3cc(NC(=O)C(C)C)ccc3n2C(C)C)CC1	nt	2.6µM*	nt	5.2µM*	nt
O=C(c1cccc(C(F)(F)F)c1)C1CCCN(Cc2cccc(OCCO)c2)C1 (stereo not drawn)	-27%	10µM*	-9%	?	-62*
O=C(C[n+]1ccc(C(=O)c2ccccc2)cc1)Nc1cccc([N+](=O)[O-])c1	-20%	16µM*	-17%	21µM*	-7
Cc1nn(-c2ccccc2)c2c1C(O)CC(C)(C)C2 (stereo not drawn)	-3%	3%	-2%	5%	-22
CCOC(=O)c1c(C)[nH]c(C(=O)C(C)Cl)c1C (stereo not drawn)	-17%	?	0%	?	-101*
COC(=O)C1=C(C)NC(C)=C(C(=O)O[C@@H]2CCCN(Cc3ccccc3)C2)[C@@H]1c1cccc([N+](=O)[O-])c1	?	10µM*	?	18µM*	?
Cc1ccc(NC(=O)COC(=O)C(NS(=O)(=O)c2ccc(Cl)cc2)C(C)O)c(Br)c1 (stereo not drawn)	14%	-20%	-1%	-11%	2
COCCNC(=O)/C(C#N)=C/c1c(N2CCN(c3ccc(OC)cc3)CC2)nc2c(C)cccn2c1=O	-10%	23µM*	-11%	23µM*	?
COc1ccc(-n2nc(C(=O)NCC(=O)NCCc3ccc(OC)c(OC)c3)c3ccccc3c2=O)cc1Cl	-4%	13µM*	-2%	?	-25
Cc1cccc(C)c1NC(=O)C(CCc1ccccc1)n1c(=O)c(-c2cc3ccccc3[nH]2)nc2ccccc21 (stereo not drawn)	?	6.5µM*	?	7.3µM*	-12
Cc1oc(-c2cccs2)nc1CN1CCC(CO)(CCOc2ccccc2)CC1	11%	?	3%	?	-83*
Cc1ccc(-c2nc3cc(C)c(Br)c(C)n3c2Cc2ccsc2)cc1	?	7.3µM*	-29%	5.2µM*	0
Cc1ccccc1NC(=O)Nc1nnc(N(C)Cc2ccccc2)s1	nt	16µM*	nt	?	nt
COc1ccc(OC)c(NC(=O)CSCC(=O)O)c1	18%	-8%	11%	-9%	44
CC(NC(=O)/C(C#N)=C/c1ccc(OCC(=O)O)cc1)c1ccccc1 (stereo not drawn)	-2%	-7%	2%	1%	-2
O=C(NCc1cccs1)C1CCN(S(=O)(=O)c2ccccc2F)CC1	-2%	0%	-1%	-2%	-6
COc1cc2cc3c(N)c(C(=O)Nc4sc(C)c(C)c4C#N)sc3nc2cc1OC	?	-23%	?	-24%	11
COc1ccc(CN2CCN(Cc3cccn3-c3ncccn3)CC2CCO)c(C)c1C (stereo not drawn)	?	9.2µM*	?	?	-11
NC1=NC[C@H](Cc2ccccc2)N1CCCCC1CCCCC1	-6%	5.2µM*	-7%	5.2µM*	?
N=C(N)SCc1nc2ccccc2c(=O)n1-c1ccccc1Cl	11%	21µM*	19%	26µM*	?
COc1ccc(-n2nc3c(N4CCC(C(=O)NCc5ccccc5C)CC4)nnc(C)c3c2C)cc1	16µM*	7.3µM*	15µM*	18µM*	-95*
Cc1ccccc1C(=O)NNC(=O)C1CC(=O)N(c2ccc3c(c2)OCCO3)C1 (stereo not drawn)	14%	-8%	0%	-29%	14
SMILES	HT1080 IDH1KD tx	DT40 TDP1 no CPT	HT1080NT lethal	DT40 TDP1 CPT	IL1B secr inh
C=CCc1ccccc1OCc1nc2ccccc2n1CC	nt	23µM*	nt	?	nt
Cn1c(N)c(C(=O)COC(=O)C2(c3ccc(Cl)cc3)CCCC2)c(=O)n(C)c1=O	-25%	12µM*	?	15µM*	19
COc1ccc(Cn2ccc3nc(C)c(C(=O)N4CCN(c5ccccc5F)CC4)cc3c2=O)cc1	nt	18µM*	nt	23µM*	nt
NC(=O)COC(=O)c1ccccc1Nc1ccc(SC(F)F)cc1	?	?	?	-19%	-3
CCOC(=O)c1cc2c(=O)n3ccccc3nc2n(CCOC)c1=NC(=O)c1c(-c2c(F)cccc2Cl)noc1C	?	18µM*!	?	?	-55*
COc1cccc(C(=O)OCC(=O)c2c[nH]c3ccccc23)c1O	-4%	-8%	-24%	-14%	8
CCCN1CNc2c(c(=O)[nH]c(=S)n2CCc2cc(C)ccc2C)C1	14%	13µM*	4%	?	nt
C#CCN(Cc1nc(N2CCOCC2)c2ccc(Cl)cc2n1)Cc1ccco1	nt	?	nt	26%[9.04 µM]	nt
CCCn1ncc(CN2CCC(n3nccc3NC(=O)CCc3ccccc3)CC2)c1C	10%	0%	4%	4%	0
CC(c1nc2ccccc2[nH]1)N(C(=O)Cc1csc2ccccc12)c1cccnc1 (stereo not drawn)	3%	?	5%	?	16
Cc1ccc(-n2nc3c(c2NC(=O)c2ccc4c(c2)OCO4)CS(=O)C3)c(C)c1 (stereo not drawn)	1%	-13%	3%	0%	0
CCOC(=O)[C@]12CCC=C1N(Cc1ccc(Cl)cc1Cl)C(=O)[C@H](CC(=O)N1CCC(c3ccccc3)CC1)C2	11%	18µM*	2%	?	-7
Clc1ccccc1N=Nc1ccccn1	?	-8%	8%	-19%	2
CC(C)NC(=O)COc1coc(CN2CCN(c3cccc(Cl)c3)CC2)cc1=O	5%	5%	15%	-19%	53
CC(C)C[C@H](NC(=O)[C@H](CCCCN)NC(=O)[C@H](CCCNC(=N)N)NC(=O)[C@H](C)NC(=O)[C@H](CO)NC(=O)[C@H](CCCCN)NC(=O)[C@H](CCCNC(=N)N)NC(=O)[C@H](C)NC(=O)CNC(=O)[C@@H](NC(=O)[C@H](Cc1ccccc1)NC(=O)CNC(=O)CNC(=O)[C@@H](N)Cc1ccccc1)[C@H](C)O)C(=O)N[C@@H](C)C(=O)N[C@@H](CC(N)=O)C(=O)N[C@@H](CCC(N)=O)C(=O)O	nt	-5%[4.12 µM]	nt	0%[4.12 µM]	nt
OC(CNCc1ccccc1F)(c1ccc(F)cc1)c1ccc(F)cc1	-27%	?	-25%	-20%	-80*
O=C(CNc1ccc(Br)cc1)NC(=O)NC1CCCCC1	-8%	?	-7%	?	-25
CN(C)S(=O)(=O)N1CCC(Oc2cccc(C(=O)NC3CCOC3)c2)CC1 (stereo not drawn)	13%	-15%	2%	-20%	16
O=C(NN1CCOCC1)c1ccccc1	15%	12%	17%	5%	9
O=C(C[C@H]1C/C=C\CC[C@@H](Cc2ccc(F)cc2)C(=O)O[C@@H](c2ccccc2)CNC1=O)N[C@H](CO)Cc1ccccc1	-21%	?	?	18µM*	0
CC(=O)OCc1c(C(F)(F)F)nn(C)c1SCc1ccc(Cl)cc1	18%	-26%	12%	0%	1
Cc1cc(C)n(-c2nc3ccccc3c(=O)n2OCC#N)n1	?	0.65µM*	-16%	0.65µM*	-96*
